Structures can show the parent of a compound that is named as a salt.
Experiments:
Settings in all cases: treatment time: 24 h
A549-ACTB-RAB5A [1] = test: lowest phenotypically active concentration; higher = less potent
Method in brief: (§1)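 Cells from fifteen gene-edited reporter lines (A549, HepG2 and WPMY1) were treated for 24 h at 0.3, 1, 3 or 9 µM and imaged live, four wells per condition. Features were normalised per well to solvent control wells. A condition deviated if ≥3 of 4 wells passed the 95th percentile of control Euclidean distances and was reproducible if its median replicate Pearson correlation beat the 95th percentile of non-replicates; phenotypic activity needed both.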

A549-CANX-COX4 [2] = test: as above
Method in brief: as §1

A549-GM130-SQSTM1 [3] = test: as above
Method in brief: as §1

A549-TP53BP1-CLTA [4] = test: as above
Method in brief: as §1

A549-TUBA1B-RELA [5] = test: as above
Method in brief: as §1

A549-ACTB-RAB5A [6] = test: phenotypically active (imaging signature differs from DMSO and reproducible) at any of 0.3-9 uM (binary (1 = active, 0 = inactive)); higher = active
Method in brief: as §1

A549-CANX-COX4 [7] = test: as above
Method in brief: as §1

A549-GM130-SQSTM1 [8] = test: as above
Method in brief: as §1

A549-TP53BP1-CLTA [9] = test: as above
Method in brief: as §1

A549-TUBA1B-RELA [10] = test: as above
Method in brief: as §1

HepG2-ACTB-RAB5A = test: as above
Method in brief: as §1

HepG2-CANX-COX4 = test: as above
Method in brief: as §1

HepG2-GM130-SQSTM1 = test: as above
Method in brief: as §1

HepG2-TP53BP1-CLTA = test: as above
Method in brief: as §1

HepG2-TUBA1B-RELA = test: as above
Method in brief: as §1

WPMY1-ACTB-RAB5A = test: as above
Method in brief: as §1

WPMY1-CANX-COX4 = test: as above
Method in brief: as §1

WPMY1-GM130-SQSTM1 = test: as above
Method in brief: as §1

WPMY1-TP53BP1-CLTA = test: as above
Method in brief: as §1

WPMY1-TUBA1B-RELA = test: as above
Method in brief: as §1

Row | SMILES | lowest phenotypically active concentration (A549-ACTB-RAB5A [1]) [µM] | lowest phenotypically active concentration (A549-CANX-COX4 [2]) [µM] | lowest phenotypically active concentration (A549-GM130-SQSTM1 [3]) [µM] | lowest phenotypically active concentration (A549-TP53BP1-CLTA [4]) [µM] | lowest phenotypically active concentration (A549-TUBA1B-RELA [5]) [µM] | phenotypically active (A549-ACTB-RAB5A [6]) | phenotypically active (A549-CANX-COX4 [7]) | phenotypically active (A549-GM130-SQSTM1 [8]) | phenotypically active (A549-TP53BP1-CLTA [9]) | phenotypically active (A549-TUBA1B-RELA [10]) | phenotypically active (HepG2-ACTB-RAB5A) | phenotypically active (HepG2-CANX-COX4) | phenotypically active (HepG2-GM130-SQSTM1) | phenotypically active (HepG2-TP53BP1-CLTA) | phenotypically active (HepG2-TUBA1B-RELA) | phenotypically active (WPMY1-ACTB-RAB5A) | phenotypically active (WPMY1-CANX-COX4) | phenotypically active (WPMY1-GM130-SQSTM1) | phenotypically active (WPMY1-TP53BP1-CLTA) | phenotypically active (WPMY1-TUBA1B-RELA)
1 | COc1ccc(S(=O)(=O)N(CCO)c2ccccc2CN(C)C/C=C/c2ccc(Cl)cc2)cc1 | 3 | 9 | 3 | 9 | 3 | 1 (active) | 1 (active) | 1 (active) | 1 (active) | 1 (active) | 1 (active) | 1 (active) | 1 (active) | 1 (active) | 1 (active) | 1 (active) | 1 (active) | 1 (active) | 1 (active) | 1 (active)
2 | CO[C@H]1C[C@@H]2CC[C@@H](C)[C@@](O)(O2)C(=O)C(=O)N2CCCC[C@H]2C(=O)O[C@H]([C@H](C)C[C@@H]2CC[C@@H](OC(=O)C(C)(CO)CO)[C@H](OC)C2)CC(=O)[C@H](C)C=C(C)[C@@H](O)[C@@H](OC)C(=O)[C@H](C)C[C@H](C)C=CC=CC=C1C [Temsirolimus] | ≤ 0.3 | ≤ 0.3 | ≤ 0.3 | 3 | ≤ 0.3 | 1 (active) | 1 (active) | 1 (active) | 1 (active) | 1 (active) | 1 (active) | 1 (active) | 1 (active) | 1 (active) | 1 (active) | 1 (active) | 1 (active) | 1 (active) | 1 (active) | 1 (active)
3 | CC(=O)NC1=NN(C(C)=O)C(C)(c2ccccc2)S1 (stereo not given) | 3 | 3 | 9 | 9 | 3 | 1 (active) | 1 (active) | 1 (active) | 1 (active) | 1 (active) | 1 (active) | 1 (active) | 1 (active) | 1 (active) | 1 (active) | 1 (active) | 1 (active) | 1 (active) | 1 (active) | 1 (active)
4 | Nc1nc(S)c2[nH]cnc2n1 [thioguanine] | 3 | 9 | 9 | 9 | 9 | 1 (active) | 1 (active) | 1 (active) | 1 (active) | 1 (active) | 1 (active) | 1 (active) | 1 (active) | 1 (active) | 1 (active) | 1 (active) | 1 (active) | 1 (active) | 1 (active) | 1 (active)
5 | CCCC1(CCC)CCC2(CCN(CCCN(CC)CC)C2)CC1 [Atiprimod dihydrochloride] | ≤ 0.3 | 3 | ≤ 0.3 | 1 | ≤ 0.3 | 1 (active) | 1 (active) | 1 (active) | 1 (active) | 1 (active) | 1 (active) | 1 (active) | 1 (active) | 1 (active) | 1 (active) | 1 (active) | 1 (active) | 1 (active) | 1 (active) | 1 (active)

Source: the supplement of paper PMC7411054
